HCMV inh – qHTS Assay for inhibitors of the human cytomegalovirus (HCMV). HFF cells, HCMV-luciferase reporter, 72 h; hits give low values. activity change, negative = inhibition, % at 57.5 µM. 410,000 compounds, 4.5% hits; in the data active = activity change below about -60%; inconclusive = no clear call, values can overlap the other calls; inactive = above about -39%
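After 16 h attachment at 37C, HFF cells received test compound and HCMV-luciferase (1 PFU/cell); reporter luminescence read 72 h later, data normalized against buffer-only and known inhibitor Salinomycin.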
Vaccinia Venus – qHTS for Stage-Specific Inhibitors of Vaccinia Orthopoxvirus: Venus Reporter Primary qHTS; Vaccinia virus Venus reporter expression, fluorescence; Potency, µM (top dose mostly 36.5 µM), for the others: top-dose activity change, negative = inhibition, hits mostly inhibitors; 330,000 compounds, 0.46% hits; AID 720580, 2013; calls by dose curve; tested in A549 cells; note: potency is the fitted concentration of half-maximal effect; nearly all actives have a fitted effect of over 30% in size
Lassa entry inh – qHTS for Inhibitors of binding or entry into cells for Lassa Virus. Potency, µM (top dose mostly 37.9 µM), for the others: at the highest dose activity change, negative = inhibition, usual class: inhibitors. 300,000 compounds, 1.2% hits. AID 540256, 2011. Lassa virus pseudotype entry inhibition, cell reporter; calls by dose curve; tested in HEK293 cells; note: potency is the fitted concentration of half-maximal effect; nearly all actives have a fitted effect of over 50% in size
MARV entry inh – qHTS for inhibitors of binding or entry into cells for Marburg Virus | 300,000 compounds, 1.8% hits | AID 540276, 2011 | Potency, µM (series often up to 37.8 µM), for inactives: at the top dose activity change, negative = inhibition, hits mostly inhibitors | Marburg virus pseudotyped entry inhibition, cell reporter; calls by dose curve; tested in HEK293 cells; note: potency is the fitted concentration of half-maximal effect
FMDV antiviral – High Throughput Screening for Foot and Mouth Disease Virus Antivirals; AID 1159524, 2015; FMDV antiviral cell-based qHTS; Potency, µM (series often up to 57.9 µM), without a hit: at the top dose activity change, negative = inhibition, most hits filed as inhibitors; 410,000 compounds, 1.2% hits; calls by dose curve; tested in HEK293T cells; note: read-out not given here; potency is the fitted concentration of half-maximal effect; nearly all actives have a fitted effect of over 45% in size
Vaccinia mCherry – qHTS for Stage-Specific Inhibitors of Vaccinia Orthopoxvirus: mCherry Reporter Primary qHTS; Vaccinia virus mCherry reporter infection, fluorescence; Potency, µM (titrated, usually from 36.5 µM), for inactives: at the highest dose activity change, negative = inhibition, actives largely listed as inhibitors; 310,000 compounds, 0.63% hits; calls by dose curve; tested in A549 cells; note: potency is the fitted concentration of half-maximal effect; nearly all actives have a fitted effect of over 35% in size
Active calls of the source: *; i = inactive; ? = inconclusive; / = not tested or not shown; ! = a repeat was not active; [ ] = another dose, or the depositor's remark. The list is not random: actives were taken first. Their share in the collection is about 6.5%. % is set by controls: 0 for no effect and ±100 for the full control effect.

SMILES	HCMV inh	Vaccinia Venus	Lassa entry inh	MARV entry inh	FMDV antiviral	Vaccinia mCherry
Cc1cc(-c2nnc(SCCC(=O)Nc3ccccc3)o2)no1	-85*	-10%	-5%	-18%	-25%	-20%
Cc1ccc(C)c(C(=O)COC(=O)c2n[nH]c3ccccc23)c1	-61*	-15%	?	2%	58%	-24%
COc1cccc(Cn2c(=O)c(-c3cccc(F)c3)nc3cncnc32)c1	/	/	/	/	-21%	/
COc1cc(/C=C2\SC(=Nc3ccccc3)N(CCc3c[nH]c4ccccc34)C2=O)ccc1OC(C)C(=O)O (stereo not given)	-32	2%	0%	-1%	0%	-15%
NC(C(=O)O)C(O)c1ccc(O)c(O)c1 (stereo not given)	/	/	?	1.3µM*	/	/
CN(C(=O)Nc1ccccc1)C1CCS(=O)(=O)C1 (stereo not given)	-29	-8%	3%	7%[46.1 µM]	-3%	/
CC(=O)C(C(=O)Nc1c(C)cccc1C)N(Cc1ccco1)C(=O)C(=O)c1ccccc1 (stereo not given)	-12	/	/	/	/	/
CN(C)c1ccc(C=c2c3cc([N+](=O)[O-])ccc3n3c2cc(-c2ccccc2)[n+]3C)cc1	-100*	8%	8.9µM*	?	32µM*	42%
Cc1ccc(-c2cc(NC(=O)Cc3c[nH]c4ccccc34)ccc2N(C)c2cccnc2)cc1	15	/	/	/	/	/
C=C(C)Cn1c(N2CCN(c3ccc(OC)cc3)CC2)nc2c1c(=O)n(C)c(=O)n2C	?	-22%	?	?	28µM*	-14%
C[C@@]12C(=O)Nc3ccc(F)cc3C(=O)N1[C@H]1c3cc(Br)ccc3OC[C@@H]1[C@@H]2c1ccccc1	-70*	?	/	/	-27%	-22%
CCOc1cc(/C=N/NC(N)=O)cc(Br)c1OCc1ccccc1F	-22	-7%	-3%	-7%	?	-17%
Cc1ccc(S(=O)(=O)c2nc(Nc3ccccc3)sc2Cl)cc1	-74*	/	-28%	?	?	/
Cc1ccc2cc(CN(CC3CCCO3)C(=S)NCc3ccco3)c(=O)[nH]c2c1C (stereo not given)	-63*	-11%	5.8µM*	0.63µM*	32%	-19%
CCCCN(CCCC)S(=O)(=O)c1ccc(NC(=O)c2ccc([N+](=O)[O-])cc2Cl)cc1	-78*	?	?	?	?	?
CCOC(=O)c1c(C)[nH]c(C)c1C(=O)COC(=O)c1cccc(S(=O)(=O)N(CC)CC)c1	-26	-28%	22µM*	-2%	-10%	?
CCOc1ccc(N2CC(NC(=O)c3ccc(S(=O)(=O)N4CCCCC4)cc3)CC2=O)cc1 (stereo not given)	-25	-19%	-8%[46.1 µM]	/	-18%	-14%
COc1cccc(/C=N\NC(=O)c2ccc(Cn3cc(Br)c([N+](=O)[O-])n3)o2)c1O	-81*	?	6.3µM*	4µM*	10%	1.3µM*
COc1ccc2c(c1)OC(C)CN(CCNC(=O)c1cc3cc(F)ccc3[nH]1)C2 (stereo not given)	/	-10%	/	/	17%	-13%
COc1cc2c(c(O)c1OC)-c1c(cc(OC)c(OC)c1OC)C[C@@H](C)[C@@H](C)C2	-60*	-13%	/	/	-26%	?
c1coc(CNc2ncnc3c2nc2n3CCCC2)c1	/	-19%	/	/	/	-28%
CCOC(=O)Cc1ccc(NC(=O)N2CC(CC)Oc3ccccc32)cc1 (stereo not given)	48	-1%	-18%[46.1 µM]	/	-20%	3%
CCOc1ccc(C(=O)Nc2ccc3nc(N(CC)CC)cc(C)c3c2)cc1	-86*	-14%	10%[46.1 µM]	29%[46.1 µM]	32µM*	5%
Cc1ccc(S(=O)(=O)N(C)c2ccc(C(=O)Nc3ccc(C)cn3)cc2)cc1	-37	-8%	?	?	?	-10%
OCCCNc1ncnc2sc(-c3ccccc3)cc12	-36	-24%	?	?	?	-14%
SMILES	HCMV inh	Vaccinia Venus	Lassa entry inh	MARV entry inh	FMDV antiviral	Vaccinia mCherry
O=C(CCc1c[nH]c2ccccc12)N1CCC(n2c(C3CCCO3)nc3cc(C(F)(F)F)ccc32)CC1 (stereo not given)	/	2%	/	/	-6%	2%
COc1ccc(CCn2c(C)cc(C(=O)CCl)c2C)cc1OC	-100*	/	/	/	20µM*	/
OCC1OC(C(N=Nc2ccccc2)=NNc2ccccc2)C(O)C1O (stereo not given)	33	/	/	/	/	/
CCc1ccc2c(c1)C(=O)c1ccccc1C2=O	79	11%	18%	5%	9%	i
CC[N+]1(CC(=O)c2ccc(OC)cc2)CCCCC1	/	-13%	/	/	/	-19%
O=C(NCc1ccco1)c1cc2nc(C3CC3)cc(C(F)(F)F)n2n1	10	-25%	3.5µM*	1%[46.1 µM]	8%	/
Cc1ccc2nc(C3CCCN(C(=O)NCc4ccccc4)C3)[nH]c2c1 (stereo not given)	47	/	4%	14%	33%	/
CCOC(=O)N1CCN(Cc2nc(N)nc(Nc3ccc(Oc4ccccc4)cc3)n2)CC1	-11	?	?	?	32µM*	/
COC1(OC)C(/C=C/c2ccc(C)cc2)C(C#N)(C#N)C1(OC)OC (stereo not given)	2	28µM*	?	?	22µM*	14µM*
COc1ccc2[nH]c3c(c2c1)CCN(C(=O)c1cccc(Cl)c1)C3c1ccc(F)cc1 (stereo not given)	-73*	4%	?	1µM*	-15%	?
O=C(C=Cc1ccc2c(c1)OCO2)c1ccc(F)cc1	/	/	/	-9%[14.2 µM]	/	/
COc1ccccc1N1CCN(C(=S)Nc2ccc(S(=O)(=O)N3CCOCC3)cc2)CC1	4	?	?	?	25µM*	?
CCOc1ccc(-n2c(C)c(C(C)=O)c3cc(OC(C)=O)ccc32)cc1	-78*	/	/	/	?	/
Cc1c(C(=O)N2CC3CCC2C3)sc2ncnc(NCc3ccco3)c12 (stereo not given)	/	-17%	/	/	-10%	-2%
N#CCCn1c(=O)c(-c2cccc(C#N)c2)nc2cnc(N3CCOCC3)nc21	/	/	/	/	-9%	/
Cc1ccc2ncnc(NCc3ccco3)c2c1	/	-27%	/	/	/	17%
Cc1ccc(S(=O)(=O)c2nnn3c2nc(NC(C)c2ccccc2)c2sccc23)cc1 (stereo not given)	-71*	-16%	-6%[46.1 µM]	/	-30%	-26%
Oc1c(Cl)cc(Cl)cc1/C=N/NC(=S)NC1CC2C=CC1C2 (stereo not given)	-68*	?	?	?	-24%	?
CC(=O)c1c(C)n(-c2ccc(Cl)cc2)c2ccc(OC(=O)COc3ccccc3)cc12	-17	-12%	11%[46.1 µM]	/	-11%	-15%
CCCC12C(=O)C(C)(C(c3ccccc3)=C1c1ccccc1)C1C(=O)N(c3ccc(C)cc3)C(=O)C12 (stereo not given)	-87*	-11%	?	?	?	i
